Results filed as inconclusive are left out. Unmarked numbers belong to inactive results. The source made the active and inactive calls. The call rests on the fitted dose curve; in most records, active means well fitted inhibition curve with a large enough effect; inconclusive means small, poorly fitted or top-dose-only effect; inactive means no such curve, though single readings can be large or run the other way.
Experiment: qHTS Screen of the MIPE 4.0 Collection Against Ewings Sarcoma (TC71) (AID 1259253); further: nearly all actives have a fitted effect of over 40% in size;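 on viability (% of DMSO): 100% = DMSO-treated cells and 0% = medium-only wells without cells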
Conditions: TC71 Ewing sarcoma viability, CellTiter-Glo, 48 h; series mostly up to 45.8 µM; viability (% of DMSO): at the top concentration
Method in brief: (§1)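 Cells plated in serum-containing RPMI (5% FBS) and treated with compound dilutions for 48 h. Readout luminescent viability; normalization relied on vehicle (no inhibition) and media-only columns (full inhibition).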
Potency means the concentration at half of the fitted maximal effect.

SMILES | Potency | viability (% of DMSO)
CC(C)N[C@@H]1CCn2c(=O)[nH]c3cccc(c32)[C@@H]1O | 8.33 µM (active) | 
CC1=C(O)C(=O)C=C2C1=CC=C1[C@@]2(C)CC[C@@]2(C)[C@@H]3C[C@](C)(C(=O)O)CC[C@]3(C)CC[C@]12C | 1.18 µM (active) | 
CC[C@H]1C=CC=CC[C@@H](C)[C@H](O)[C@@](C)(O)C(=O)[C@@H](C)[C@H](O)[C@@H](C)C(=O)[C@@H](C)[C@H](O)[C@@H](C)C=CC(=O)O[C@@H]2[C@@H](C)[C@H](CC1)O[C@]1(CC[C@H](C)[C@H](C[C@@H](C)O)O1)[C@H]2C | 0.0118 µM (active) | 
Oc1ccc2c3c1O[C@H]1c4[nH]c5c(c4C[C@@]4(O)[C@@H](C2)N(CC2CC2)CC[C@]314)C[C@@]1(O)[C@H]2Cc3ccc(O)c4c3[C@@]1(CCN2CC1CC1)[C@H]5O4 |  | 120%
O=C(O)CNC(=O)c1c(O)c2ccccc2n(Cc2ccccc2)c1=O | 13.2 µM (active) | 
NC1CC1c1ccccc1 (configuration not stated) |  | 113%
C[C@@H]1O[C@@H](O[C@@H]2C=C3CC[C@@H]4[C@@H](CC[C@]5(C)[C@H](c6ccc(=O)oc6)CC[C@@]45O)[C@@]3(C)CC2)[C@H](O)[C@H](O)[C@H]1O | 0.0187 µM (active) | 
c1ccc(CCCN2CCN(CCOC(c3ccccc3)c3ccccc3)CC2)cc1 | 16.6 µM (active) | 
CN1CCN(c2ccc([N+](=O)[O-])c3no[n+]([O-])c23)CC1 | 23.5 µM (active) | 
CC(C)[C@H]1C(=O)N[C@H](CO)Cc2c[nH]c3cccc(c23)N1C |  | 107%

Experiment: qHTS Screen of the MIPE 4.0 Collection Against Ewings Sarcoma (EW8) (AID 1259255); further: nearly all actives have a fitted effect of over 35% in size;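 on viability: 100% = DMSO-treated cells and 0% = medium-only wells without cells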
Conditions: EW8 Ewing sarcoma viability, CellTiter-Glo, 48 h; series mostly up to 45.8 µM; viability: at the top concentration
Method in brief: as §1

SMILES | viability | Potency
c1cc2c(cc1[C@H]1OC[C@H]3[C@H]1CO[C@H]3c1ccc3c(c1)OCO3)OCO2 | 94.4% | 
O=C1CCC[C@@H]2[C@H]3CCCN4CCC[C@@H](CN12)[C@@H]34 | 108% | 
CCOC(=O)c1c(C(C#N)=CN)c2ccc(Cl)c(Cl)c2n1C | 103% | 
C[C@@H]1CC[C@@]2(OC1)O[C@H]1C[C@H]3[C@@H]4CC=C5C[C@@H](O[C@@H]6O[C@H](CO)[C@@H](O[C@@H]7O[C@@H](C)[C@H](O)[C@@H](O)[C@@H]7O)[C@H](O)[C@@H]6O[C@@H]6O[C@@H](C)[C@H](O)[C@@H](O)[C@@H]6O)CC[C@]5(C)[C@@H]4CC[C@]3(C)[C@@H]1[C@H]2C |  | 3.72 µM (active)
CC1=C(O)C(=O)C=C2C1=CC=C1[C@@]2(C)CC[C@@]2(C)[C@@H]3C[C@](C)(C(=O)O)CC[C@]3(C)CC[C@]12C |  | 0.935 µM (active)
O=S(=O)(CC1CS1)c1ccc(Oc2ccccc2)cc1 (configuration not stated) |  | 20.9 µM (active)
Oc1ccc2c3c1O[C@H]1c4[nH]c5c(c4C[C@@]4(O)[C@@H](C2)N(CC2CC2)CC[C@]314)C[C@@]1(O)[C@H]2Cc3ccc(O)c4c3[C@@]1(CCN2CC1CC1)[C@H]5O4 | 121% | 
O=C(Nc1ccncc1)C(=O)c1cn(Cc2ccc(Cl)cc2)c2ccccc12 |  | 0.0935 µM (active)
O=c1cccc2n1CC1CNC[C@H]2C1 | 120% | 
NC1CC1c1ccccc1 (configuration not stated) | 105% | 
C[C@@H]1O[C@@H](O[C@@H]2C=C3CC[C@@H]4[C@@H](CC[C@]5(C)[C@H](c6ccc(=O)oc6)CC[C@@]45O)[C@@]3(C)CC2)[C@H](O)[C@H](O)[C@H]1O |  | 0.0166 µM (active)
O=c1[nH]c2ccc(Cl)cc2c(N[C@@H]2CN3CCC2CC3)c1-c1nc2ccccc2[nH]1 |  | 0.0743 µM (active)
CN1CCN(c2ccc([N+](=O)[O-])c3no[n+]([O-])c23)CC1 |  | 23.5 µM (active)
C#CC1(O)CCC2C3CCC4=CC(=O)CCC4(C)C3CCC21C (configuration not stated) | 113% | 
CC(C)[C@H]1C(=O)N[C@H](CO)Cc2c[nH]c3cccc(c23)N1C | 114% | 

Experiment: qHTS Screen of the MIPE 4.0 Collection Against Ewings Sarcoma (TC32) (AID 1259256); further: nearly all actives have a fitted effect of over 45% in size;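 on viability (percent of control): 100% = DMSO-treated cells and 0% = medium-only wells without cells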
Conditions: TC32 Ewing sarcoma viability, CellTiter-Glo, 48 h; series mostly up to 45.8 µM; viability (percent of control): at the top concentration
Method in brief: as §1

SMILES | Potency | viability (percent of control)
CCOC(=O)Nc1ccc(NCc2ccc(F)cc2)cc1N | 20.9 µM (active) | 
CC(C)N[C@@H]1CCn2c(=O)[nH]c3cccc(c32)[C@@H]1O | 8.33 µM (active) | 
c1cc2c(cc1[C@H]1OC[C@H]3[C@H]1CO[C@H]3c1ccc3c(c1)OCO3)OCO2 |  | 119%
O=C1CCC[C@@H]2[C@H]3CCCN4CCC[C@@H](CN12)[C@@H]34 |  | 125%
COCC1(CO)C(=O)C2CCN1CC2 (configuration not stated) | 2.35 µM (active) | 
CCOC(=O)c1c(C(C#N)=CN)c2ccc(Cl)c(Cl)c2n1C |  | 147%
N=c1c2c(-c3ccccc3)c(-c3ccccc3)n(Cc3ccccc3)c2ncn1C1CCC(O)CC1 (configuration not stated) | 0.662 µM (active) | 
C[C@@H]1CC[C@@]2(OC1)O[C@H]1C[C@H]3[C@@H]4CC=C5C[C@@H](O[C@@H]6O[C@H](CO)[C@@H](O[C@@H]7O[C@@H](C)[C@H](O)[C@@H](O)[C@@H]7O)[C@H](O)[C@@H]6O[C@@H]6O[C@@H](C)[C@H](O)[C@@H](O)[C@@H]6O)CC[C@]5(C)[C@@H]4CC[C@]3(C)[C@@H]1[C@H]2C | 3.72 µM (active) | 
CC1=C(O)C(=O)C=C2C1=CC=C1[C@@]2(C)CC[C@@]2(C)[C@@H]3C[C@](C)(C(=O)O)CC[C@]3(C)CC[C@]12C | 0.833 µM (active) | 
O=S(=O)(CC1CS1)c1ccc(Oc2ccccc2)cc1 (configuration not stated) | 16.6 µM (active) | 
Oc1ccc2c3c1O[C@H]1c4[nH]c5c(c4C[C@@]4(O)[C@@H](C2)N(CC2CC2)CC[C@]314)C[C@@]1(O)[C@H]2Cc3ccc(O)c4c3[C@@]1(CCN2CC1CC1)[C@H]5O4 |  | 115%
O=C(Nc1ccncc1)C(=O)c1cn(Cc2ccc(Cl)cc2)c2ccccc12 |  | 110%
O=C1C=CC[C@@H]2[C@H]3CCCN4CCC[C@@H](CN12)[C@@H]34 | 16.6 µM (active) | 
C[C@](O)(COc1ccc(C#N)cc1)C(=O)Nc1ccc(C#N)c(C(F)(F)F)c1 |  | 109%
Cc1c(C(=O)Nc2cccc(C(F)(F)F)c2)cc(-c2ccccc2)n1CCCN1CCOCC1 | 8.33 µM (active) | 
CC(=Cc1csc(C)n1)[C@@H]1C[C@H]2O[C@]2(C)CCC[C@H](C)[C@@H](O)[C@@H](C)C(=O)C(C)(C)[C@@H](O)CC(=O)O1 |  | 110%

SMILES | Potency | viability (percent of control)
CCCCCC[C@H]1C(=O)O[C@H](C)[C@H](NC(=O)c2cccc(NC=O)c2O)C(=O)O[C@@H](C)[C@@H]1OC(=O)CC(C)C | 0.0833 µM (active) | 
Cc1c(C(=O)c2cccc3ccccc23)c2cccc3c2n1[C@H](CN1CCOCC1)CO3 | 26.4 µM (active) | 
CC(O)=C(C#N)C(=O)Nc1cc(Br)ccc1Br | 20.9 µM (active) | 
C1=C2CCCN[C@H]2[C@@H]2C[C@H]1[C@@H]1CCCCN1C2 |  | 105%
CCC(=O)OC1CCC2C3CCC4=CC(=O)CC[C@@]4(C)C3CC[C@]12C (some centres not stated) |  | 99%
NC1CC1c1ccccc1 (configuration not stated) |  | 101%
C[C@@H]1O[C@@H](O[C@@H]2C=C3CC[C@@H]4[C@@H](CC[C@]5(C)[C@H](c6ccc(=O)oc6)CC[C@@]45O)[C@@]3(C)CC2)[C@H](O)[C@H](O)[C@H]1O | 0.0235 µM (active) | 
O=c1[nH]c2ccc(Cl)cc2c(N[C@@H]2CN3CCC2CC3)c1-c1nc2ccccc2[nH]1 | 0.0833 µM (active) | 
c1ccc(CCCN2CCN(CCOC(c3ccccc3)c3ccccc3)CC2)cc1 | 20.9 µM (active) | 
CN1CCN(c2ccc([N+](=O)[O-])c3no[n+]([O-])c23)CC1 | 18.7 µM (active) | 
C#CC1(O)CCC2C3CCC4=CC(=O)CCC4(C)C3CCC21C (configuration not stated) |  | 126%
C[C@]12COC(=O)C[C@@H]1CC[C@@H]1[C@H]2CC[C@@]2(C)[C@H]1CC[C@]2(C)O |  | 105%
CC(C)[C@H]1C(=O)N[C@H](CO)Cc2c[nH]c3cccc(c23)N1C | 0.166 µM (active) | 
C[C@@]12OC(=O)[C@]1([C@@H](O)[C@@H]1C=CCCC1)NC(=O)[C@H]2CCCl | 0.0418 µM (active) | 
CCNC(=O)C[C@@H]1N=C(c2ccc(Cl)cc2)c2cc(OC)ccc2-n2c(C)nnc21 | 3.72 µM (active) | 
CC(=Cc1csc(C)n1)[C@@H]1C[C@H]2O[C@@H]2CCC[C@H](C)[C@@H](O)[C@@H](C)C(=O)C(C)(C)[C@@H](O)CC(=O)O1 |  | 96.2%
